Assay results published in PubChem BioAssay AID1731 (National Center for Advancing Translational Sciences (NCATS), 2009).
Active and inactive are the calls of the source. The call rests on the fitted dose curve; in most records, active means well fitted curve in the direction sought with a large enough effect; inactive means no such curve, though single readings can be large or run the other way.

target: Epidermal growth factor receptor (Homo sapiens) (UniProt P00533); experiment: Assay for Inhibitors of the ERK Signaling Pathway using a Homogeneous Screening Assay: EGFR Kinase Inhibition; conditions: homogeneous biochemical assay; series mostly up to 21.9 µM; activity change, negative = inhibition: at the top concentration
Sequence (P00533 whole entry, looked up): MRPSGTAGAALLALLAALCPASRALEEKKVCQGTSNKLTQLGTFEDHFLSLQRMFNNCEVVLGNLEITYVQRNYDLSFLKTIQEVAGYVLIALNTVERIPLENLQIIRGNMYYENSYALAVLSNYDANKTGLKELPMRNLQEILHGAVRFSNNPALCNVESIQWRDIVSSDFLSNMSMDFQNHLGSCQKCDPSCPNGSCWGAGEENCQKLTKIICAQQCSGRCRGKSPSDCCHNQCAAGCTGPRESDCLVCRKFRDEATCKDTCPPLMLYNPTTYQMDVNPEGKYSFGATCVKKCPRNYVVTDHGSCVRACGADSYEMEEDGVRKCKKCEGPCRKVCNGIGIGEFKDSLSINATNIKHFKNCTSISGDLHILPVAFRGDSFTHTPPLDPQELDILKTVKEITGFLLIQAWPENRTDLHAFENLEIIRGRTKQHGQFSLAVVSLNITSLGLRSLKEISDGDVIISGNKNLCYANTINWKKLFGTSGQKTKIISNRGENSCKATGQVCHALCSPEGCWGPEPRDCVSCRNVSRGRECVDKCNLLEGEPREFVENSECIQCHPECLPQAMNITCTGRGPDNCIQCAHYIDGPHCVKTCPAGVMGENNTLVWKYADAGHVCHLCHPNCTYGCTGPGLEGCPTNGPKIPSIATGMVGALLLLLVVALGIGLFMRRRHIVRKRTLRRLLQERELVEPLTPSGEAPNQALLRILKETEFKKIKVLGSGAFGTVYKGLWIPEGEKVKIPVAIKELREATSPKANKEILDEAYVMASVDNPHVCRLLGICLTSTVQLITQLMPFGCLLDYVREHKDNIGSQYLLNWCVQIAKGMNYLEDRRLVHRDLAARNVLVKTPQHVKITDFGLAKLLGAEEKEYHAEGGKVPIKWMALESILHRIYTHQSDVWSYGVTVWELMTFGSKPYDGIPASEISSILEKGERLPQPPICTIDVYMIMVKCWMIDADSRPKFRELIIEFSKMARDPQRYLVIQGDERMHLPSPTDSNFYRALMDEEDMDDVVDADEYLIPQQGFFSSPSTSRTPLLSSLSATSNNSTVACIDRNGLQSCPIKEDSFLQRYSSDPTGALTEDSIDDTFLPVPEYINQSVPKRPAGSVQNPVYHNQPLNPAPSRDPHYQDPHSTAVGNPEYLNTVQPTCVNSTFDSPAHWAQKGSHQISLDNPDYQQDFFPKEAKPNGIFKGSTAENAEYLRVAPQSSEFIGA
From the text: qHTS Assay for Inhibitors of the ERK Signaling Pathway using a Homogeneous Screening Assay
NIH Chemical Genomics Center [NCGC]
NIH Molecular Libraries Screening Centers Network [MLSCN]
Assay Submitter (PI): Dr. Wei Zheng, NCGC/NIH
The Ras/extracellular-signal-regulated kinase (ERK) mitogen activated protein (MAP) kinase signaling pathway (ERK1/2 cascade) plays is a key role in transmitting signals from the cell surface to the nucleus (Nishida and Gotoh 1993; Chang and Karin, 2001). The cascade is initiated by the small G-protein Ras, which recruits Raf […], where activation occurs. Alternatively, this pathway can be activated by elevating intracellular cAMP.
Activation of the ERK pathway is essential in increased cell division and cell survival. Sustained and constitutive activation of the ERK pathway, however, has been linked to uncontrolled cell proliferation, increased cell survival, and tumor progression. Thus, the ERK has been as an attractive target for cancer chemotherapy in the past few years (Sebolt-Leopold and Herrera, 2004). Given its physiological and pathological importance, assessment of ERK phosphorylation has been broadly performed in both basic research and drug discovery. Most assays for the measurement of ERK phosphorylation use the antibody-based detection methods, such as western blot and ELISA. These assays require multiple reagent additions with cell wash steps and are not suitable for high-throughput screening.
The current cell-based ERK phosphorylation assay was performed using AlphaScreen platform. AlphaScreen is a two bead-based proximity-dependent chemical energy transfer luminescent assay platform. The assay reagents (ERK SureFire(TM) kit) were supplied from TGR BioSciences (Australia). In the presence of specific antibodies, phosphorylated ERK will bring "donor" and "acceptor" beads to a proximity range (<200 nm), and subsequently lead a chemical luminescent reaction upon exciting donor beads with 680 nm laser. To validate pathway hits from the cell-based assay, enzyme assays consisting of EGFR tyrosine kinase, Raf and MEK were used as a means of deciphering the enzymes of target for the prioritized group of compounds derived from the HEK-293 cell based assay. The compounds were tested against significant members of the ERK signaling pathway EGFR and EGFR mutants (EGFR L858R, EGFR T790M, and EGFR L858R T790M). In order to establish the specificity of the prioritized compounds for EGFR and EGFR mutants, the compounds were also assayed against other important ERK signaling pathway enzymes, c-RAF and MEK-1.
NCGC Assay Protocol Summary:
The HTRF kinase assay (components supplied as kit by Cisbio) was chosen for the EGFR and EGFR mutant enzyme assays that applied the time resolved fluorescence resonance energy transfer (TR-FRET) principle. A peptide substrate is labeled with a biotin that can bind to XL665 labeled streptavidin and the anti-phosphoresidue antibody is labeled with Eu+. Upon phosphorylation of the substrate, the antibody binds to phosphorylated substrate that enables TR-FRET detection in homogenous assay format.
An HTRF Kinease TK assay kit (Cisbio, Bedford, MA) was used to develop the EGFR and EGFR mutant assays (Harbert et al., 2008. Harbert C, Marshall J, Soh S, Steger K. Development of a HTRF Kinase Assay for Determination of Syk Activity. Current Chemical Genomics. 1: 20-26. 2008). EGFR and EGFR mutants were obtained from Invitrogen. The assay buffer was composed of 50 mM HEPES (pH 7.0), 5 mM MgCl2, 5mM DTT, 0.1 % NaN3, 0.1 % BSA and 0.1 mM orthovanadate.
The HTRF assays were preformed according to the HTRF Kinease TK kit. Optimization for each enzyme was preformed in 384 well format (data not included). All reagents were dispensed into 1536 well plates.
(1) Enzyme, […] EGFR at 3 nM final
(2) Compound, 22 nl, Library Compounds in 0.128 to 10 mM titration series or control
(3) Reagent, 1.5 ul 10 uM ATP and 0.25 uM substrate final
(4) Incubation for 30 min, Ambient conditions
[…]

Row | Structure (SMILES) | Potency | activity change, negative = inhibition
1 | Fc1ccc(Nc2ncnc3sc4c(c23)CCC4)cc1F | 70.8 nM (active) | –
2 | Cn1c(=O)[nH]c2nnc(-c3ccc(Cl)c(Cl)c3)nc2c1=O | – | -10.3% (inactive)
3 | COc1ccc(C(=O)c2ccc(Cl)c([N+](=O)[O-])c2)cc1 | – | -7.44% (inactive)
4 | N#C/C(=C(/N)Sc1ccc(N)cc1)c1ccccc1C(F)(F)F | inactive | –
5 | O=C1c2ccccc2C(=O)c2c(NCCCN(CCO)CCO)cccc21 | – | -1.11% [at 65.8 µM] (inactive)
6 | CNc1cccc2c1C(=O)c1ccccc1C2=O | – | -3.66% [at 65.8 µM] (inactive)
7 | Cc1ccc2nc(=O)c(NNc3ccccc3)cnc2c1 | 708 nM (active) | –
8 | Cc1ccc(NNc2c(C)nc3ccccc3nc2=O)cc1 | 4470 nM (active) | –
9 | O=C1c2ccccc2C(=O)c2c1cccc2N1CCCC1 | – | -1.25% (inactive)
10 | Cn1nc(-c2ccc(Cl)cc2)nc2c(=O)n(C)c(=O)nc1-2 | – | -13% [at 65.8 µM] (inactive)
11 | Cc1nc2ccccc2nc(=O)c1NNc1ccccc1 | 708 nM (active) | –
12 | CCn1c(=O)c2[nH]c(-c3ccccc3)nc2n(CC)c1=O | – | -8.89% (inactive)
13 | CS(=O)(=O)CCNCc1nc(-c2ccc3ncnc(Nc4ccc(OCc5cccc(F)c5)c(Cl)c4)c3c2)cs1 | 8.9 nM (active) | –
14 | Cn1nc(-c2ccccn2)nc2c(=O)n(C)c(=O)nc1-2 | – | -18.1% [at 65.8 µM] (inactive)
15 | O=C(Nc1nc(-c2ccccc2)cs1)c1ccc(N2CCOCC2)c([N+](=O)[O-])c1 | – | -9.72% (inactive)
16 | CCN(CC)CCC(=O)Nc1cccc2c1C(=O)c1ccccc1C2=O | – | -9.46% (inactive)
17 | CN(C)c1cccc2c1C(=O)c1ccccc1C2=O | – | 5.22% [at 65.8 µM] (inactive)
